# Several values for one entry are separate records, joined by “and”; a condition that tells them apart may be missing. Equal values may be shown once. Some structures have more than one record in an assay (separate samples or runs), and their calls can disagree. Activity calls are given as the source filed them. Rule for the calls: active = hit-call score of the fitted dose curve at least 0.9, where 1 is the maximum; inactive = score below 0.9.
# Read-out: Monokine induced gamma interferon (MIG), CXCL9 (gene 4283)
# Assay: BSK_3C_MIG: BioMAP Diversity Plus: 3C Assay for Monokine induced gamma interferon (MIG) Biomarker Activity (AID 2283021);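 for AC50: MIG protein level measured by immunoassay in the treated endothelial cultures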
# Details: primary human endothelial cells (HUVEC); actives raise or lower the signal
# Protocol: BSK_3C is a cell-based, multiplexed-readout assay that uses umbilical vein endothelium, a human vascular primary cell, with measurements taken at 24 hours after chemical dosing in a 96-well plate.BSK_3C_MIG is an assay component measured in the BSK_3C assay. It measures MIG antibody related to regulation of gene expression using ELISA technology.Data from the assay component BSK_3C_MIG was analyzed into 1 assay endpoint. This assay endpoint, BSK_3C_MIG, was analyzed with bidirectional fitting relative to DMSO as the negative control and baseline of activity. Using a type of binding reporter, gain or loss-of-signal activity can be used to understand changes in the signaling as they relate to the gene CXCL9. Furthermore, this assay endpoint can be referred to as a primary readout, because this assay has produced multiple assay endpoints where this one serves a signaling function. To generalize the intended target to other relatable targets, this assay endpoint is annotated to the cytokine intended target family, where the subfamily is chemotactic factor.
# The levels of cell surface (or secreted, indicated by the prefix "s") biomarker endpoints were measured by ELISA. Overt cytotoxicity to cells in confluent adherent cultures (all systems other than the BT system) was assessed by measuring total protein levels using sulforhodamine B (SRB) staining in parallel cultures at the time of biomarker measurements, indicated as SRB endpoints. For proliferation assays for adherent cell types, individual cell types are cultured at sub-confluence and relative cell numbers quantified by SRB staining at time points optimized for each system (48 h: 3C and CASM3C systems; 72 h: BT and HDF3CGF systems; 96 h: SAg system). SRB was performed by staining cells with 0.1% SRB after fixation with 10% TCA and reading wells at 560 nm.Viability and proliferation of PBMC (T cells) was quantified by Alamar Blue reduction for the SAg and BT systems. For PBMC viability (referred to as PBMC Cytotoxicity within the assay endpoint names), cells were plated (75,000/well in a 96-well plate) and then chemical samples added for 1 h before addition of activators, SEB and TSST-1 (20 ng/mL final concentration each). Cells were incubated for 90 h. Then, Alamar Blue (20 uL/well) (Invitrogen, Cat DAL1100) was added for 6 h, and the plates were read with a fluorescence microplate reader at 546/580 nm (excitation/emission). For PBMC proliferation, cells were plated and activated as above but incubated for only 16 h prior to addition of Alamar Blue. Plates were read after 6 h.
SMILES,outcome,AC50
COc1ccc(CO)cc1,inactive,
O=C1C=CC(=O)C=C1,inactive,35.6 µM (active)
CC(C)(C)C(O)C(Oc1ccc(-c2ccccc2)cc1)n1cncn1 (stereo not given),inactive,
Cc1ccc(OP(=O)(Oc2ccc(C)cc2)Oc2ccc(C)cc2)cc1 (tested in a mixture with another compound),inactive,
CC(C)CCCCCCCOC(=O)c1ccccc1C(=O)OCCCCCCCC(C)C,inactive,
C=CC(=O)OCC(CC)CCCC (stereo not given),inactive,
COCC(=O)N(c1c(C)cccc1C)N1CCOC1=O,inactive,
C=CCN(CC=C)C(=O)C(Cl)Cl,inactive,
CC(C)COP(=O)(OCC(C)C)OCC(C)C,inactive,
CCC(C)c1cc([N+](=O)[O-])cc([N+](=O)[O-])c1OC(=O)C=C(C)C (stereo not given),,35.3 µM (active)
Oc1ccc(C2(c3ccc(O)cc3)c3ccccc3-c3ccccc32)cc1,,16 µM (active) and 14.8 µM (active)
CNC(=O)Oc1cc(C)c(SC)c(C)c1,inactive,
Oc1cc(Cl)ccc1Cl,inactive,
CCCOC(=O)c1ccccc1C(=O)OCCC,inactive,
CC1(C)[C@H](C(=O)O[C@H](C#N)c2cccc(Oc3ccccc3)c2)[C@@H]1C=C(Br)Br,inactive,
O=C1C(Cl)=C(Cl)C(=O)C(Cl)=C1Cl,,29.2 µM (active)
O=c1[nH]c(Cl)c(Cl)cc1Cl,inactive,
CC(C)(c1cc(Cl)c(O)c(Cl)c1)c1cc(Cl)c(O)c(Cl)c1,,28.9 µM (active)
O=C(O)CCCc1ccc(N(CCCl)CCCl)cc1,inactive,32.8 µM (active)

SMILES,outcome,AC50
O=c1c2ccccc2c(=O)c2c1cc(Cl)c1[nH]c3c([nH]c12)c(Cl)cc1c(=O)c2ccccc2c(=O)c13,inactive,
O=[N+]([O-])C=Cc1ccccc1,,11.4 µM (active)
O=S(=O)(c1ccccc1)c1ccccc1,inactive,
CCc1cc(C)cc(CC)c1-c1c(OC(=O)C(C)(C)C)n2n(c1=O)CCOCC2,inactive,
CC(=O)/C=C/c1ccccc1,inactive,
CCCCCCCCCCCC#N,inactive,
Nc1ccc(-c2ccc(N)c(N)c2)cc1N,inactive,
[Cd+2].[Cl-].[Cl-],inactive,
O=[N+]([O-])c1ccc(Cl)cc1,inactive,
COC(C)(C)CCC[C@H](C)C/C=C/C(C)=C/C(=O)OC(C)C,,39.2 µM (active)
O=[N+]([O-])O,inactive,
CC(C)(C)C(=O)CCl,inactive,
O=P1(NCCCl)OCCCN1CCCl (stereo not given),inactive,
CC(C)CCCCCCCOP(=O)(Oc1ccccc1)Oc1ccccc1,inactive,
N#CCCCCC#N,inactive,
c1ccc(Nc2ccc3ccccc3c2)cc1,,33 µM (active)
CCCC[N+](CCCC)(CCCC)CCCC,inactive,
O=C(CCl)c1ccccc1,,9.6 µM (active)
Clc1ccc(-c2ccccc2)cc1,inactive,

# From PubChem BioAssay (EPA / NIEHS)
